# From PubChem BioAssay AID1159580 (chemical genetic matrix, 2015)
# “And” between values parts separate entries of the source, which are not always exact repeats. Equal entries are not always repeated. The campaign covered roughly 5,500 compounds. About 2,000 (36%) were called active. Inconclusive results (about 18%) are left out. The list shows a part of the results. Values without a mark were called inactive. Cut-off read from the data, not from the text of the source: active = normalized growth mostly below about 0.91 (no sharp cut-off); inconclusive = no clear call, values can overlap the other calls; inactive = mostly above about 0.92.
# Test: chemical genetic growth profiling, strain panel (AID 1159580);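 note: tested at 20 µM; growth read once vehicle control cultures reached saturation at 30 °C; 1 = growth at the plate median or of vehicle wells; lower values mean less growth of the strain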
# Settings: S. cerevisiae deletion strains, growth OD
smiles,measurement,setting,value
CN1C[C@H](C(=O)N[C@]2(C)O[C@@]3(O)[C@@H]4CCCN4C(=O)[C@H](Cc4ccccc4)N3C2=O)C[C@@H]2c3cccc4[nH]cc(c34)C[C@H]21,normalized growth,"locus YAL013W, strain DEP1, stronger effect = lower value",0.96
same,normalized growth,"locus YAL021C, strain ccr4, stronger effect = lower value",0.95
same,normalized growth,"locus YAL026C, strain drs2, stronger effect = lower value",1.01
same,normalized growth,"locus YAL030W, strain snc1, stronger effect = lower value",0.984
same,normalized growth,"locus YBL061C, strain skt5, stronger effect = lower value",0.996
same,normalized growth,"locus YBR009C, strain hhf1, stronger effect = lower value",1.07
same,normalized growth,"locus YBR021W, strain FUR4, stronger effect = lower value",0.929
same,normalized growth,"locus YBR023C, strain chs3, stronger effect = lower value",1
same,normalized growth,"locus YBR171W, strain sec66, stronger effect = lower value",0.973
same,normalized growth,"locus YBR229C, strain ROT2, stronger effect = lower value",0.983
same,normalized growth,"locus YBR231C, strain swc5, stronger effect = lower value",0.987
same,normalized growth,"locus YBR279W, strain paf1, stronger effect = lower value",0.997
same,normalized growth,"locus YCL011C, strain gbp2, stronger effect = lower value",0.966
same,normalized growth,"locus YCL016C, strain dcc1, stronger effect = lower value",0.998
same,normalized growth,"locus YCL029C, strain bik1, stronger effect = lower value",0.973
same,normalized growth,"locus YCL061C, strain MRC1, stronger effect = lower value",0.998
same,normalized growth,"locus YCL069W, strain vba3, stronger effect = lower value",0.992
same,normalized growth,"locus YCR088W, strain abp1, stronger effect = lower value",0.994
same,normalized growth,"locus YDL005C, strain med2, stronger effect = lower value",0.997
same,normalized growth,"locus YDL035C, strain GPR1, stronger effect = lower value",1.01
same,normalized growth,"locus YDL040C, strain nat1, stronger effect = lower value",1
same,normalized growth,"locus YDL074C, strain BRE1, stronger effect = lower value",0.896
same,normalized growth,"locus YDL101C, strain DUN1, stronger effect = lower value",0.957
same,normalized growth,"locus YDL134C, strain PPH21, stronger effect = lower value",0.992
same,normalized growth,"locus YDL185W, strain tfp1, stronger effect = lower value",0.998
same,normalized growth,"locus YDL192W, strain arf1, stronger effect = lower value",0.988
same,normalized growth,"locus YDR001C, strain nth1, stronger effect = lower value",0.981
same,normalized growth,"locus YDR069C, strain doa4, stronger effect = lower value",0.987
same,normalized growth,"locus YDR101C, strain arx1, stronger effect = lower value",0.996
same,normalized growth,"locus YDR137W, strain rgp1, stronger effect = lower value",1.02
same,normalized growth,"locus YDR150W, strain NUM1, stronger effect = lower value",1
same,normalized growth,"locus YDR159W, strain sac3, stronger effect = lower value",1
same,normalized growth,"locus YDR162C, strain NBP2, stronger effect = lower value",0.987
same,normalized growth,"locus YDR195W, strain ref2",0.99
same,normalized growth,"locus YDR297W, strain sur2, stronger effect = lower value",0.981
same,normalized growth,"locus YDR318W, strain mcm21, stronger effect = lower value",0.97
same,normalized growth,"locus YDR334W, strain swr1, stronger effect = lower value",0.944
same,normalized growth,"locus YDR335W, strain msn5, stronger effect = lower value",0.992
same,normalized growth,"locus YDR388W, stronger effect = lower value",0.981
same,normalized growth,"locus YDR392W, strain spt3, stronger effect = lower value",0.871
same,normalized growth,"locus YDR502C, strain sam2, stronger effect = lower value",0.968
same,normalized growth,"locus YEL003W, strain gim4, stronger effect = lower value",0.99
same,normalized growth,"locus YEL037C, strain rad23, stronger effect = lower value",0.987
same,normalized growth,"locus YEL061C, strain CIN8 (second series), stronger effect = lower value",0.994
same,normalized growth,"locus YEL061C, strain CIN8, stronger effect = lower value",0.996
same,normalized growth,"locus YER015W, strain faa2, stronger effect = lower value",0.971
same,normalized growth,"locus YER016W, strain bim1, stronger effect = lower value",0.988
same,normalized growth,"locus YER110C, stronger effect = lower value",0.977
same,normalized growth,"locus YER111C, strain swi4, stronger effect = lower value",1.01
same,normalized growth,"locus YER155C, strain BEM2 (second series), stronger effect = lower value",0.964
same,normalized growth,"locus YER155C, strain BEM2, stronger effect = lower value",0.979
same,normalized growth,"locus YER167W, strain BCK2, stronger effect = lower value",0.981
same,normalized growth,"locus YFR010W, strain ubp6, stronger effect = lower value",0.997
same,normalized growth,"locus YGL078C, strain dbp3, stronger effect = lower value",0.982
same,normalized growth,"locus YGL086W, strain mad1, stronger effect = lower value",0.985
same,normalized growth,"locus YGL167C, strain pmr1, stronger effect = lower value",1
same,normalized growth,"locus YGL173C, strain kem1, stronger effect = lower value",0.993
same,normalized growth,"locus YGL227W, strain vid30, stronger effect = lower value",0.996
same,normalized growth,"locus YGL240W, strain doc1, stronger effect = lower value",0.938
same,normalized growth,"locus YGL248W, strain PDE1, stronger effect = lower value",0.945
same,normalized growth,"locus YGL253W, strain hxk2, stronger effect = lower value",0.98
same,normalized growth,"locus YGR078C, strain PAC10, stronger effect = lower value",0.947
same,normalized growth,"locus YGR135W, strain pre9, stronger effect = lower value",0.912
same,normalized growth,"locus YGR252W, strain gcn5, stronger effect = lower value",0.741 (active)
same,normalized growth,"locus YHR013C, strain ard1, stronger effect = lower value",0.971
same,normalized growth,"locus YHR027C, strain rpn1, stronger effect = lower value",0.967
same,normalized growth,"locus YHR030C, strain SLT2, stronger effect = lower value",0.994 and 1.01
same,normalized growth,"locus YHR079C, strain IRE1 (second series), stronger effect = lower value",0.977
same,normalized growth,"locus YHR079C, strain IRE1, stronger effect = lower value",1.01
same,normalized growth,"locus YHR094C, strain hxt1, stronger effect = lower value",0.98
same,normalized growth,"locus YHR129C, strain ARP1, stronger effect = lower value",0.983
same,normalized growth,"locus YHR142W, strain chs7, stronger effect = lower value",1
same,normalized growth,"locus YHR200W, strain rpn10, stronger effect = lower value",0.981
same,normalized growth,"locus YIL066C, strain RNR3, stronger effect = lower value",0.984
same,normalized growth,"locus YIL073C, strain SPO22, stronger effect = lower value",0.98
same,normalized growth,"locus YIL125W, strain kgd1, stronger effect = lower value",0.987
same,normalized growth,"locus YIR030C, strain dcg1, stronger effect = lower value",0.975
same,normalized growth,"locus YJL092W, strain hpr5, stronger effect = lower value",0.985
same,normalized growth,"locus YJL095W, strain BCK1 (second series), stronger effect = lower value",0.98
same,normalized growth,"locus YJL095W, strain BCK1, stronger effect = lower value",0.926 and 1.03
same,normalized growth,"locus YJL115W, strain asf1, stronger effect = lower value",0.983
same,normalized growth,"locus YJL129C, strain trk1, stronger effect = lower value",0.973
same,normalized growth,"locus YJL134W, strain LCB3, stronger effect = lower value",0.984
same,normalized growth,"locus YJL154C, strain vps35, stronger effect = lower value",0.982
same,normalized growth,"locus YJL164C, strain tpk1, stronger effect = lower value",1.02
same,normalized growth,"locus YJL166W, strain qcr8, stronger effect = lower value",0.94
same,normalized growth,"locus YJL168C, strain set2, stronger effect = lower value",0.98
same,normalized growth,"locus YJL187C, strain SWE1 (second series), stronger effect = lower value",0.941
same,normalized growth,"locus YJL187C, strain SWE1, stronger effect = lower value",0.986
same,normalized growth,"locus YJR043C, strain POL32, stronger effect = lower value",0.991
same,normalized growth,"locus YJR066W, strain TOR1, stronger effect = lower value",0.94
